Seven compounds from PubChem BioAssay (NCI) can be followed below.

Some test systems named below: HCT-15 colon; HT29 colon; SNB-75 CNS; SNB-19 CNS; U251 CNS; PC-3 prostate; SK-MEL-5 melanoma; UACC-62 melanoma; LOX IMVI melanoma; SK-MEL-28 melanoma; SK-MEL-2 melanoma; EKVX NSCLC; SN12C renal; UO-31 renal; TK-10 renal; ACHN renal; CAKI-1 renal; A498 renal; CCRF-CEM leukemia; MOLT-4 leukemia.
Holding throughout (assay): NCI-60 one-dose screen, 48 h (100 = growth as untreated, 0 = no growth, -100 = all killed)
Common to all, as to details: 10 µM unless noted

Compounds without any hit were thinned out: in the full panel of roughly 83,000, 20% have a hit.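 In brief: 96-well plates, 48 h treatment, single concentration, percent growth endpoint.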 Values without a mark were called inactive. Active and inactive are the calls of the source. Rule for the calls: active = growth percent below 10; inactive = the rest.

For the compound `O=C(O)CCCc1cnc2c3sccc3nc(SCc3c(Cl)cccc3Cl)n12`, the growth is 36.9% in the experiment on HCT-15 colon; 15.6% in the experiment on HT29 colon; 16% in the experiment on SNB-75 CNS; 41% in the experiment on SNB-19 CNS; 29.5% with U251 CNS; 50.7% in the experiment with PC-3 prostate. Further, the growth in the experiment with SK-MEL-5 melanoma was 52.9%; in the experiment on UACC-62 melanoma it was 21.2%; in the experiment on LOX IMVI melanoma, 39.9%; in the experiment on SK-MEL-28 melanoma, 75.3%; in the experiment on SK-MEL-2 melanoma, 20.6%; with EKVX NSCLC, 63%. In addition, the growth in the experiment on SN12C renal was 57.2%; in the experiment on UO-31 renal it was 49%; with TK-10 renal it was 65.3%; with ACHN renal, 61.1%; with CAKI-1 renal it was 42.2%; with A498 renal, 46.1%. Moreover, the growth in the experiment with CCRF-CEM leukemia is 31.2%; in the experiment on MOLT-4 leukemia, 50.5%.
With `CC1(C)CCC(S(=O)(=O)c2ccc3c(c2)/C(=N\O)c2cc(S(=O)(=O)N4CCN(c5ccc(F)cc5O)CC4)ccc2-3)CC1`, the growth with HCT-15 colon was -75.1% (active); with HT29 colon, -88.7% (active); with SNB-75 CNS it was -97.6% (active); in the experiment with SNB-19 CNS it was -72.7% (active); with U251 CNS, -97.7% (active); with PC-3 prostate, -64.2% (active). Besides, the growth in the experiment on SK-MEL-5 melanoma was -93.6% (active); with UACC-62 melanoma, -69.7% (active); in the experiment with LOX IMVI melanoma, -82.6% (active); with SK-MEL-28 melanoma, -72.2% (active); with SK-MEL-2 melanoma it was -85.6% (active); in the experiment with EKVX NSCLC, -53% (active). In addition, the growth with SN12C renal is 19.8%; in the experiment on UO-31 renal, -91.4% (active); in the experiment on TK-10 renal, -82% (active); in the experiment with ACHN renal, 0.0292% (active); with CAKI-1 renal, -76.1% (active); in the experiment with A498 renal it was -65.3% (active). Besides, the growth in the experiment with CCRF-CEM leukemia is -63.4% (active); in the experiment on MOLT-4 leukemia, -71.9% (active).
`CC[C@H](C)[C@H](NC(=O)[C@H](CCCNC(=N)N)NC(=O)[C@H](Cc1c[nH]c2ccccc12)NC(=O)[C@@H](NC(=O)[C@H](CCCCN)NC(=O)[C@H](CCCCN)NC(=O)[C@@H](NC(=O)[C@@H](NC(=O)[C@@H](NC(=O)[C@H](CCCCN)NC(=O)[C@H](Cc1ccccc1)NC(=O)[C@H](CCCCN)NC(=O)[C@H](CCCCN)NC(=O)[C@H](Cc1ccccc1)NC(=O)[C@@H](NC(=O)[C@@H](N)CCCCN)[C@@H](C)CC)[C@@H](C)O)[C@@H](C)CC)[C@@H](C)CC)C(C)C)C(=O)N[C@@H](Cc1ccccc1)C(=O)NCC(=O)N[C@@H](CCCNC(=N)N)C(=O)N[C@@H](Cc1ccccc1)C(N)=O`: the growth in the experiment on HCT-15 colon was -43% (active); with HT29 colon it was -35.7% (active); with SNB-75 CNS, -34% (active); with SNB-19 CNS it was -35.9% (active); in the experiment with U251 CNS, -44.1% (active); with PC-3 prostate it was -25.9% (active). Moreover, the growth in the experiment on SK-MEL-5 melanoma is 3.57% (active); in the experiment with UACC-62 melanoma, -65.7% (active); with LOX IMVI melanoma, -11% (active); in the experiment with SK-MEL-28 melanoma it was -31.7% (active); in the experiment on SK-MEL-2 melanoma, -37.5% (active); in the experiment on EKVX NSCLC, -71% (active). The growth is -56.1% (active) with SN12C renal; -68.2% (active) in the experiment with UO-31 renal; -69.4% (active) in the experiment on TK-10 renal; -54.7% (active) in the experiment on ACHN renal; -52.2% (active) in the experiment with CAKI-1 renal; -40.9% (active) in the experiment on A498 renal. Moreover, the results for the growth in the experiment on CCRF-CEM leukemia and in the experiment with MOLT-4 leukemia were 17.6% and 29%, respectively.
On to `Cc1cc2nc(-c3c(-c4ccc(F)cc4)nc4sccn34)[nH]c2cc1C`, for which the growth is 93% in the experiment on HCT-15 colon; 96.3% in the experiment on HT29 colon; 105% in the experiment on SNB-75 CNS; 96.1% with SNB-19 CNS; 95.4% in the experiment with U251 CNS; 90.5% with PC-3 prostate. Besides, the growth in the experiment with SK-MEL-5 melanoma is 86.3%; in the experiment with UACC-62 melanoma, 89%; in the experiment on LOX IMVI melanoma, 88.8%; with SK-MEL-28 melanoma, 95.2%; in the experiment with SK-MEL-2 melanoma, 100%; with EKVX NSCLC, 103%. Besides, the growth was 98.6% in the experiment with SN12C renal; 78.6% in the experiment on UO-31 renal; 86% in the experiment on TK-10 renal; 93.6% in the experiment with ACHN renal; 89.9% with CAKI-1 renal; 89.2% in the experiment on A498 renal. Also, the growth in the experiment on CCRF-CEM leukemia was 90.1%; in the experiment with MOLT-4 leukemia, 83.4%.
For the compound `CCn1cc(C(=O)NN=C2CCCCCC2)c(=O)c2ccc(C)nc21`, the growth is 86.2% in the experiment with HCT-15 colon; 99.7% with HT29 colon; 76.2% in the experiment with SNB-75 CNS; 88.5% in the experiment with SNB-19 CNS; 94.6% with U251 CNS; 82.7% in the experiment with PC-3 prostate. Besides, the growth with SK-MEL-5 melanoma is 87.1%; in the experiment on UACC-62 melanoma it was 73.2%; in the experiment on LOX IMVI melanoma it was 95%; with SK-MEL-28 melanoma, 93.8%; in the experiment with SK-MEL-2 melanoma, 105%; in the experiment on EKVX NSCLC, 93.2%. Moreover, the growth with SN12C renal is 85.5%; in the experiment on UO-31 renal, 75.2%; in the experiment on TK-10 renal it was 95.7%; in the experiment on ACHN renal, 84.7%; with CAKI-1 renal, 79.9%; with A498 renal, 58%. Also, the growth in the experiment on CCRF-CEM leukemia is 91.7%; in the experiment with MOLT-4 leukemia, 71%.
Turning to `COc1cc2oc(-c3cccc(NC(=O)c4ccc5c(c4)OCO5)c3)cc(=O)c2c(OC)c1OC`, the growth is 32.1% in the experiment with HCT-15 colon; 29.4% with HT29 colon; 67.4% in the experiment with SNB-75 CNS; 45.6% in the experiment with SNB-19 CNS; 32.5% with U251 CNS; -12% (active) in the experiment with PC-3 prostate. Moreover, the growth in the experiment on SK-MEL-5 melanoma was 16.4%; in the experiment with UACC-62 melanoma, 50%; in the experiment on LOX IMVI melanoma, 39.5%; in the experiment with SK-MEL-28 melanoma, 55.1%; in the experiment on SK-MEL-2 melanoma, 62.4%; in the experiment on EKVX NSCLC it was 83.2%. For the same compound, the growth in the experiment on SN12C renal was 42.1%; in the experiment on UO-31 renal, 24.2%; in the experiment with TK-10 renal it was 61.6%; in the experiment with ACHN renal, 47.8%; with CAKI-1 renal it was 77.1%; in the experiment with A498 renal it was 61.1%. In addition, the growth with CCRF-CEM leukemia was -11.9% (active); in the experiment with MOLT-4 leukemia, 2.9% (active).
For the compound `CN(C)c1ccc(C(=NO)c2ccc(N(C)C)cc2)cc1`, the growth was 24.4% with HCT-15 colon; 5.39% (active) with HT29 colon; 53.6% in the experiment with SNB-75 CNS; 46.3% with SNB-19 CNS; 28.1% with U251 CNS; 58% in the experiment on PC-3 prostate. Also, the growth with SK-MEL-5 melanoma is 14.5%; with UACC-62 melanoma, 28.1%; in the experiment on LOX IMVI melanoma it was 43.1%; in the experiment on SK-MEL-28 melanoma, 56.3%; in the experiment on SK-MEL-2 melanoma, -23% (active); in the experiment on EKVX NSCLC, 50.8%. For the same compound, the growth with SN12C renal was 45.5%; in the experiment on UO-31 renal it was 67.1%; in the experiment on TK-10 renal, 56.6%; with ACHN renal it was 50.9%; in the experiment with CAKI-1 renal, 24.1%; in the experiment on A498 renal it was 31.3%. The growth in the experiment with CCRF-CEM leukemia is 38.3%; in the experiment with MOLT-4 leukemia, 31.7%.
